According to PubChem BioAssay (NCATS):
Records with an inconclusive call do not appear. Activity calls are given as the source filed them. Unless noted, the call rests on the fitted dose curve; in most records, active means well fitted curve in the direction sought with a large enough effect; inconclusive means small, poorly fitted or top-dose-only effect, or another doubt; inactive means no such curve, though single readings can be large; an effect the other way counts as inactive or inconclusive.

Assays:
[1] = target: Estrogen receptor (Homo sapiens) (UniProt P03372); test: qHTS assay for small molecule antagonists of estrogen receptor alpha signaling (AID 588513; active means well fitted curve in the direction sought with a large enough effect in the signal ratio, with a control signal flat, not every such curve was filed as active; the % refers to the signal ratio; further: potency means the concentration at half of the fitted maximal effect)
In short: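 ER-alpha-UAS-bla GripTite HEK 293 cells in medium with 2% charcoal/dextran-treated FBS were preincubated 4 h at 37 C, dosed with compound (1:2 titration), stimulated with 0.5nM 17-beta-estradiol for 18 h, then read by CCF4 beta-lactamase fluorescence.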

[2] = target: Peroxisome proliferator-activated receptor delta (Homo sapiens) (UniProt Q03181); test: qHTS assay for small molecule agonists of peroxisome proliferator-activated receptor delta signaling (AID 588534; calls by dose curve;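 further: 0% = DMSO basal wells and 100% = positive control agonist at 10 µM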)
In short: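 Cell-based beta-lactamase reporter assay run in agonist mode: cells seeded and incubated 5 hrs at 37 C, compounds added and incubated 18 hrs at 37 C. CCF4 dye fluorescence read after 2 hrs at RT; EC50 and efficacy from Hill fits.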

[3] = target: Vitamin D3 receptor (Homo sapiens) (UniProt P11473); test: qHTS assay for small molecule agonists of vitamin D receptor signaling (AID 588543; calls by dose curve;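 further: 0% = DMSO basal and 100% = reference agonist control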)
In short: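 GeneBLAzer VDR-UAS-bla HEK293T cells in 2% charcoal-stripped FBS medium were dosed with compound titrations for 16 h at 37 °C; CCF4 β-lactamase readout (405 nm ex, 460/530 nm em). EC50 and efficacy from Hill fits, normalized to 50 nM calcitriol (100%) and DMSO (0%).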

[4] = qHTS assay for small molecule antagonists of retinoid X receptor alpha signaling (AID 588546; active means well fitted inhibition curve with a large enough effect in the signal ratio, with a control signal flat, not every such curve was filed as active; the % refers to the signal ratio; further: potency means the concentration at half of the fitted maximal effect;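 on max response: cells stimulated with 9-cis-retinoic acid as agonist; on the % scale 0 is the no-effect control and ±100 the full control effect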); settings: HEK293T RXRa-UAS-bla, beta-lactamase ratio, antagonist mode; measured here: W530 green channel, cytotoxicity proxy
In short: (§1)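 Beta-lactamase reporter inhibition, read as CCF4 fluorescence ratio (ex 405, em 460/530 nm) after 2 h at RT. HEK293T UAS-bla cells, 2500/well, were stimulated with 9-cis-RA at 500 or 100 nM final alongside test compound for 18 h at 37 C.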

[5] = target: Retinoic acid receptor RXR-alpha (Homo sapiens) (UniProt P19793); test: as above; settings: HEK293T RXRa-UAS-bla, beta-lactamase ratio, antagonist mode
In short: as §1

[6] = qHTS assay for small molecule activators of the p53 signaling pathway (AID 651743; active means well fitted activation curve with a large enough effect in the signal ratio, not every such curve was filed as active; the % refers to the signal ratio; further: potency means the concentration at half of the fitted maximal effect; on activation: series mostly up to about 92 µM; % of control where 0% means no effect); settings: HCT-116 p53RE-bla, beta-lactamase FRET ratio, 16 h; activation: stronger effect = higher value
In short: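 p53RE-bla HCT-116 cells with a stably integrated beta-lactamase reporter under p53 response elements were plated, rested 5 hours at 37 C/5% CO2, then exposed to compounds in DMSO for 16 hours at 37 C. LiveBLAzer B/G FRET substrate was read after 2 hours at room temperature.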

[7] = qHTS assay for environmental chemicals that activate the Aryl hydrocarbon Receptor (AhR) signaling pathway (AID 651777); settings: 1A2-DRE human hepatoma cells, luciferase, 24 h; activation: stronger effect = higher value; further: % of control where 0% means no effect; nearly all actives have a fitted effect of over 15% in size
In short: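 Measured luciferase activity, read 30 min after One-Glo addition at room temperature, from human hepatoma cells bearing a dioxin response element–CYP1A2 promoter reporter and exposed to compound for 24 hr at 37 C.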

[8] = target: Peroxisome proliferator-activated receptor alpha (Homo sapiens) (UniProt Q07869); test: qHTS assay for small molecule agonists of the peroxisome proliferator-activated receptor alpha (PPARalpha) signaling pathway (AID 651778); settings: PathHunter PPARalpha complementation, chemiluminescence, 6 h; max response: stronger effect = higher value; further: % of control where 0% means no effect
In short: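 Cells plated at 2,000/well and held overnight at 37 C, 5% CO2, then compound added by pin tool for 6 hr; after PathHunter detection reagent and 60 min at room temperature, chemiluminescence from enzyme complementation was read.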

[9] = qHTS assay for small molecule agonists of the antioxidant response element (ARE) signaling pathway measured by Nrf2-dependant transcriptional activity (AID 720636; active means well fitted curve in the direction sought with a large enough effect in the repeat runs; an effect the other way counts as inactive or inconclusive;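 further: HepG2 cells with an ARE-driven luciferase reporter; % of control where 0% means no effect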)
In short: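 In HepG2 cells engineered with an Nrf2-responsive luciferase gene, ARE induction was quantified as luminescence after 16 hr compound treatment at 37 C.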

[10] = qHTS assay for small molecule agonists of the antioxidant response element (ARE) signaling pathway measured by Nrf2-dependant transcriptional activity - cell viability counter screen (AID 720653; active means well fitted curve in the direction sought with a large enough effect in the repeat runs; an effect the other way counts as inactive or inconclusive; further: on the % scale 0 is the no-effect control and ±100 the full control effect); settings: ARE-bla HepG2 viability, CellTiter-Glo ATP luminescence, 16 h; max response: stronger effect = lower value
In short: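 ARE-bla HepG2 cells (2,000/well) rested 5 hrs at 37C/5% CO2, then exposed to compounds in DMSO for 16 hrs. Viability was read in the same wells as intracellular ATP by luminescence, 30 min at room temperature after reagent addition.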

[11] = qHTS assay for cell viability of HEK293 cells (AID 743288); settings: ATP luminescence (CellTiter-Glo), 18 h; max response: stronger effect = lower value; further: on the % scale 0 is the no-effect control and ±100 the full control effect; nearly all actives have a fitted effect of over 50% in size
In short: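 Parental HEK293 cells were seeded at 2,000 cells/well, rested at least 5 h at 37 C, then exposed to compounds in DMSO for 18 h at 37 C. Viability was read as ATP-dependent luciferase luminescence after 30 min at room temperature.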

[12] = qHTS assay for small molecule antagonists of peroxisome proliferator-activated receptor delta signaling (AID 588535); settings: HEK293T PPARd-UAS-bla, beta-lactamase FRET ratio, 18 h; 460 nm channel;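 further: cells co-treated with a PPAR-delta agonist as stimulator during compound exposure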
In short: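 GeneBLAzer PPAR-delta-UAS-bla HEK293T cells in medium with 2% charcoal/dextran FBS were preincubated 5 hrs at 37 C, then given compounds, incubated 18 hrs at 37 C, and read by CCF4 beta-lactamase fluorescence; IC50 from Hill fits.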

[13] = target: Peroxisome proliferator-activated receptor gamma (Homo sapiens) (UniProt P37231); test: qHTS assay for small molecule agonists of peroxisome proliferator-activated receptor gamma signaling (AID 588536; active means well fitted curve in the direction sought with a large enough effect in the signal ratio, with a control signal flat, not every such curve was filed as active; the % refers to the signal ratio;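 further: 0% = DMSO basal wells and 100% = rosiglitazone at 2 µM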)
In short: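 Test agents, titrated, stimulated HEK293 UAS-bla cells overnight (16 h, 37 C). Substrate CCF4 was then added for two hours at room temperature before fluorescence reading.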

[14] = target: Vitamin D3 receptor (Homo sapiens) (UniProt P11473); test: qHTS assay for small molecule antagonists of vitamin D receptor signaling (AID 588541; calls by dose curve;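 further: receptor activated by calcitriol during compound treatment; series mostly up to about 77 µM; on the % scale 0 is the no-effect control and ±100 the full control effect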)
In short: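 VDR-UAS-bla HEK293T cells (2000/well, 2% charcoal-stripped FBS) were treated with titrated compounds plus 1-alpha,25-dihydroxyvitamin D3 (50 nM or 3 nM final) for 16 h at 37 C. CCF4 beta-lactamase fluorescence was read; Hill fits gave IC50.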

[15] = qHTS assay for small molecule agonists of retinoid X receptor alpha signaling (AID 588544; calls by dose curve; further: potency means the concentration at half of the fitted maximal effect;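 on activation: 0% = DMSO basal wells and 100% = reference agonist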); settings: HEK293T RXRa-UAS-bla, beta-lactamase reporter, 18 h; 530 nm emission
[16] = target: Retinoic acid receptor RXR-alpha (Homo sapiens) (UniProt P19793); test: as above
[17] = target: Thyroid hormone receptor beta (Homo sapiens) (UniProt P10828); test: qHTS assay for small molecule agonists of thyroid hormone receptor beta signaling (AID 588545; calls by dose curve;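 further: 0% = DMSO only and 100% = 10 nM T3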)
In short: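 Stimulation of a TR-driven beta-lactamase reporter was quantified in GripTite HEK 293 cells. Compound series ran for 18 hrs; curves were normalized to T3 and DMSO controls and fitted to yield EC50.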

[18] = qHTS assay for cell viability of the p53RE-bla HCT-116 cell line (AID 743292); further: on the % scale 0 is the no-effect control and ±100 the full control effect; nearly all actives have a fitted effect of over 55% in size
In short: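 Intracellular ATP of p53RE-bla HCT-116 cells measured by luciferase luminescence following 16 h compound incubation at 37 C; DMSO-only wells served as vehicle controls.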

[19] = target: Nuclear receptor subfamily 1 group I member 2 (Rattus norvegicus) (UniProt Q9R1A7); test: qHTS assay for small molecule activators of the rat pregnane X receptor (rPXR) signaling pathway (AID 651751; call rule not given here; further: 0% is about no effect); settings: rPXR reporter cells, luciferase (One-Glo), 24 h
[20] = target: Peroxisome proliferator-activated receptor gamma (Homo sapiens) (UniProt P37231); test: qHTS assay for small molecule antagonists of peroxisome proliferator-activated receptor gamma signaling (AID 588537; active means well fitted inhibition curve with a large enough effect in the signal ratio, with a control signal flat, not every such curve was filed as active; the % refers to the signal ratio;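 further: reporter cells co-stimulated with 50 nM rosiglitazone agonist during compound treatment; % of control where 0% means no effect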)
In short: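 PPAR-gamma-UAS-bla HEK293 cells (3000/well, 1% charcoal/dextran-stripped FBS) were preincubated 6-6.5 h at 37 C, given titrated compounds, then stimulated with 50 nM rosiglitazone for 16 h. Beta-lactamase activity was read with CCF4 dye; IC50 came from Hill fits.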

Chain of Retinoic acid receptor RXR-alpha (Homo sapiens) (P19793 whole entry, looked up): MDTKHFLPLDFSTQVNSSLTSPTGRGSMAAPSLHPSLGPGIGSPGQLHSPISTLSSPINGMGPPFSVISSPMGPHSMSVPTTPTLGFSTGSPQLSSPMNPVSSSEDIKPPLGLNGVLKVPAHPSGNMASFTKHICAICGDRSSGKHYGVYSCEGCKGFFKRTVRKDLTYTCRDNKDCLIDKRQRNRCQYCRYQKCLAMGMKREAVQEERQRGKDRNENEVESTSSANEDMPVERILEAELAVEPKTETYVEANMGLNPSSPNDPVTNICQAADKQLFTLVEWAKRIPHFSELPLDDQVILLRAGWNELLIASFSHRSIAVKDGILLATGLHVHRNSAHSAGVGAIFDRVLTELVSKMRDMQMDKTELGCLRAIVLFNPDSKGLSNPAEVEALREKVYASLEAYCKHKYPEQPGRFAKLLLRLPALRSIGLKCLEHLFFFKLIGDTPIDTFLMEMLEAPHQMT
Chain of Nuclear receptor subfamily 1 group I member 2 (Rattus norvegicus) (Q9R1A7 whole entry, looked up): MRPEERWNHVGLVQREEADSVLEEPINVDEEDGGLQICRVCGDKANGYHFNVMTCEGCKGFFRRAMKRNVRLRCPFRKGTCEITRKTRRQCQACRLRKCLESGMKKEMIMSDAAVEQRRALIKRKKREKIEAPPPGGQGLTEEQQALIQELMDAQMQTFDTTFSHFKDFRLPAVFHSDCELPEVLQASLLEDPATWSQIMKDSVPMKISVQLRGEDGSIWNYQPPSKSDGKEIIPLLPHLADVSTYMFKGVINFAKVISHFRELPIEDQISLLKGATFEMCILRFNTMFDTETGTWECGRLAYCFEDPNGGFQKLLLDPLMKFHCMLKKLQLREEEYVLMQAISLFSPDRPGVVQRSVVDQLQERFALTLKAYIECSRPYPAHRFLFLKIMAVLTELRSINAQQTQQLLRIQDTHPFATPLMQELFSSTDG
Chain of Peroxisome proliferator-activated receptor alpha (Homo sapiens) (Q07869 whole entry, looked up): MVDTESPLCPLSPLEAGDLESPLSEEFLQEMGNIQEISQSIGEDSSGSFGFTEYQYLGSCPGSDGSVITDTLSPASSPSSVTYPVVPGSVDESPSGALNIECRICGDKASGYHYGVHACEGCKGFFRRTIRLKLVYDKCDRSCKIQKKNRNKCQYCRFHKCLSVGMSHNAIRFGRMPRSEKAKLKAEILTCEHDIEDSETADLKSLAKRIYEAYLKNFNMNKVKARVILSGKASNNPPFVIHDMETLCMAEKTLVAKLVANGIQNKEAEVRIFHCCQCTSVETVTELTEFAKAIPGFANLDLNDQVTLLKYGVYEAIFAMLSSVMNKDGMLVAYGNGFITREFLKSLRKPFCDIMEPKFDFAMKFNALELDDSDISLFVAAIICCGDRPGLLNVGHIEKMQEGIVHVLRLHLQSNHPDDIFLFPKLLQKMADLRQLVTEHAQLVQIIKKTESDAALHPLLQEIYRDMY
Chain of Thyroid hormone receptor beta (Homo sapiens) (P10828 whole entry, looked up): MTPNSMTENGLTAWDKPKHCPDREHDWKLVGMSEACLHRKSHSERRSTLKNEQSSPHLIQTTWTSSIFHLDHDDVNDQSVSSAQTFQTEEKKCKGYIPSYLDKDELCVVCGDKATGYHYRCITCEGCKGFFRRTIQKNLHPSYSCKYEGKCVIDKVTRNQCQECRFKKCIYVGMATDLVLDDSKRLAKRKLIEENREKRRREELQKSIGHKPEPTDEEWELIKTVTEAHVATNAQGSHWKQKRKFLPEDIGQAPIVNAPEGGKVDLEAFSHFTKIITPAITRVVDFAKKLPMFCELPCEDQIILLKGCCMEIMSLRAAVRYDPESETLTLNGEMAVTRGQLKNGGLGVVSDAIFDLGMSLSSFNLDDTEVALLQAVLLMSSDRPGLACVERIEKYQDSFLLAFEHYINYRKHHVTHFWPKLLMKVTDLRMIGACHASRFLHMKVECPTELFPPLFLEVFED
Chain of Peroxisome proliferator-activated receptor delta (Homo sapiens) (Q03181 whole entry, looked up): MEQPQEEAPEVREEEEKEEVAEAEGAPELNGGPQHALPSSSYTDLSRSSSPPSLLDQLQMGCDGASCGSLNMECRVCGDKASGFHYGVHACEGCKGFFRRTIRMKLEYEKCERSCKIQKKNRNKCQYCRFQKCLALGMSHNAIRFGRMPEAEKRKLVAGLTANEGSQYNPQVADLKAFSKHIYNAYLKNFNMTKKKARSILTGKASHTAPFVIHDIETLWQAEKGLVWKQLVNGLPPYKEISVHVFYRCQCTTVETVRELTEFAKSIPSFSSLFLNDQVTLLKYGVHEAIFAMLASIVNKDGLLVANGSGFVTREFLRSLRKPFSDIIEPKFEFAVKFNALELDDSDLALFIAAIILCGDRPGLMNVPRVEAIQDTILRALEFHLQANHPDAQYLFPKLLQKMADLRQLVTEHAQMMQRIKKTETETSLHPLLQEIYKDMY
Chain of Peroxisome proliferator-activated receptor gamma (Homo sapiens) (P37231 whole entry, looked up): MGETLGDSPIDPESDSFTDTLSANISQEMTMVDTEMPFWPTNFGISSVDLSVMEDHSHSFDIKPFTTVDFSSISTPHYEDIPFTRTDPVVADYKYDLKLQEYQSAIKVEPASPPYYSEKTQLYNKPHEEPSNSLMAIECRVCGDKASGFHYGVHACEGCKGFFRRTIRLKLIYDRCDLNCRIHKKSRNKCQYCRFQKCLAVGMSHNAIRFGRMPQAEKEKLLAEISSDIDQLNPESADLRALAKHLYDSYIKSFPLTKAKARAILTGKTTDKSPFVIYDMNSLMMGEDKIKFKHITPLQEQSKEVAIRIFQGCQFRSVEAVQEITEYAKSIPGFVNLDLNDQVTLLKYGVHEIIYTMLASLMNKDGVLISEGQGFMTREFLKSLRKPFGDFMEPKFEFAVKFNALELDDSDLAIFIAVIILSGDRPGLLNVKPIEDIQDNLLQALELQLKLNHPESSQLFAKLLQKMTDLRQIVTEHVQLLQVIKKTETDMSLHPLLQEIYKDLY
Chain of Vitamin D3 receptor (Homo sapiens) (P11473 whole entry, looked up): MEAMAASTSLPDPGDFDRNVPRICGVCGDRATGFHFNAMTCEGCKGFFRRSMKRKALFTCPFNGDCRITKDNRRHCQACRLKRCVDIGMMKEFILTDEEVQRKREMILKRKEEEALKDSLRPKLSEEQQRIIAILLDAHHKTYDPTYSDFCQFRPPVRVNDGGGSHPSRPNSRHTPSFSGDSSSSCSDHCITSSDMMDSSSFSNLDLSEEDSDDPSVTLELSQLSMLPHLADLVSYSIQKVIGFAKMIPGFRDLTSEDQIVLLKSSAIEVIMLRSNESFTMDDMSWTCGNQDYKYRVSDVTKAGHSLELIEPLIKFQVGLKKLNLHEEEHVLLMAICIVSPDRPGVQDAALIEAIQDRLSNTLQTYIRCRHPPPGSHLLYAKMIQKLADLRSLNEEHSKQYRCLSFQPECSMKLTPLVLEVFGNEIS
Chain of Estrogen receptor (Homo sapiens) (P03372 whole entry, looked up): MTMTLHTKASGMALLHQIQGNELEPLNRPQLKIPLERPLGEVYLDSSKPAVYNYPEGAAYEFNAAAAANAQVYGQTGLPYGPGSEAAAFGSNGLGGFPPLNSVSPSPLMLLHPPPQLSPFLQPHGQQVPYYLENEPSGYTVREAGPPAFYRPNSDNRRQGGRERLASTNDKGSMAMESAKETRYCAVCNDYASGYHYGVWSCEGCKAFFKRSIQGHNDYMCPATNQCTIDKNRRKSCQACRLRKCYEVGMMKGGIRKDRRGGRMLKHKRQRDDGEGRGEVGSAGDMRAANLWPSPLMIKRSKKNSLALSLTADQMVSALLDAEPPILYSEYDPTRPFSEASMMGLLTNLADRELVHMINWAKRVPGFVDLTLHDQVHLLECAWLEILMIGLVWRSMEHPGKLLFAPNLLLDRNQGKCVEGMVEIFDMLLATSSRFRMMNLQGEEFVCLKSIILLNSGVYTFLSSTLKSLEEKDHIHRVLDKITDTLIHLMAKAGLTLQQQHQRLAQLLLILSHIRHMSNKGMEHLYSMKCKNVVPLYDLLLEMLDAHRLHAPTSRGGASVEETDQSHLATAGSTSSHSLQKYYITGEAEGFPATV

CC1(c2ccc(Oc3ccccc3)cc2)OC(=O)N(Nc2ccccc2)C1=O (stereo not given)
Potency [1]: 15.8 µM [inhibitor] (active) | outcome [2]: inactive | outcome [3]: inactive | max response [4]: 19.6% | Potency [5]: 31.6 µM (active) | Potency [6]: 5.01 µM (active) | activation [7]: 4.76% (inactive) | max response [8]: 11.6% (inactive) | Potency [9]: inactive | max response [10]: -28.5% (inactive) | max response [11]: -20.8% (inactive)

C=CC(=O)OCCCCCC(C)C
Potency [1]: inactive | outcome [2]: inactive | max response [12]: 38.5% | Potency [13]: inactive | Potency [14]: inactive | outcome [3]: inactive | max response [15]: -13.5% | Potency [16]: 31.6 µM (active) | Potency [17]: inactive | max response [4]: -15.4% | max response [5]: -5.23% (inactive) | activation [6]: -4.19% (inactive) | activation [7]: -0.0847% (inactive) | max response [8]: -1.09% (inactive) | Potency [9]: inactive | max response [10]: 8.44% (inactive) | max response [11]: 4.71% (inactive) | Potency [18]: inactive | max response [19]: 0.944% (inactive)

CCSCc1ccccc1OC(=O)NC
Potency [1]: inactive | outcome [2]: inactive | Potency [13]: inactive | Potency [20]: inactive | Potency [14]: inactive | outcome [3]: inactive | max response [15]: -16.4% | Potency [16]: inactive | Potency [17]: inactive | max response [4]: -7.11% | max response [5]: -13% (inactive) | activation [6]: 3.49% (inactive) | activation [7]: 0.553% (inactive) | max response [8]: -0.372% (inactive) | Potency [9]: inactive | max response [10]: -3.42% (inactive) | max response [11]: -9.67% (inactive) | Potency [18]: inactive | max response [19]: 0.0425% (inactive)

CCC(C)n1c(=O)[nH]c(C)c(Br)c1=O (stereo not given)
Potency [1]: inactive | Potency [13]: inactive | Potency [20]: inactive | Potency [14]: inactive | outcome [3]: inactive | max response [15]: 0.805% | Potency [16]: inactive | Potency [17]: inactive | max response [4]: -12.2% | max response [5]: 5.41% (inactive) | activation [6]: -1.24% (inactive) | activation [7]: 4.91% (inactive) | max response [8]: -0.488% (inactive) | Potency [9]: inactive | max response [10]: 4.81% (inactive) | max response [11]: -3.11% (inactive) | Potency [18]: inactive | max response [19]: -6.26% (inactive)

CNC(=O)O/N=C(\SC)C(=O)N(C)C
Potency [1]: inactive | outcome [2]: inactive | max response [12]: 22.2% | Potency [13]: inactive | Potency [14]: inactive | max response [15]: -12.6% | Potency [16]: inactive | Potency [17]: inactive | max response [4]: -5.53% | max response [5]: -20.9% (inactive) | activation [6]: 2.97% (inactive) | activation [7]: -0.668% (inactive) | max response [8]: 0.554% (inactive) | Potency [9]: inactive | max response [10]: -17.7% (inactive) | max response [11]: -24.8% (inactive) | Potency [18]: inactive | max response [19]: -0.972% (inactive)

COc1cnc(OC)n2nc(NS(=O)(=O)c3c(OCC(F)F)cccc3C(F)(F)F)nc12
Potency [1]: inactive | outcome [2]: inactive | Potency [13]: inactive | Potency [20]: inactive | Potency [17]: inactive | max response [4]: 8.71% | max response [5]: -13.9% (inactive) | activation [6]: 1.45% (inactive) | activation [7]: 0.743% (inactive) | max response [8]: -1.19% (inactive) | Potency [9]: inactive | max response [10]: -2.64% (inactive) | max response [11]: -8.21% (inactive) | Potency [18]: inactive | max response [19]: -1.36% (inactive)
